In all, about 390,000 compounds went through this assay and about 17,000 (4.4%) were called active. Another 8% or so got no clear call; they are omitted. The call rests on the fitted dose curve; in most records, active means well fitted inhibition curve with a large enough effect; inconclusive means small, poorly fitted or top-dose-only effect; inactive means no such curve, though single readings can be large or run the other way. This excerpt belongs to a sample that is enriched for actives.
Biological target: Lysine-specific demethylase 4A (Homo sapiens) (UniProt O75164)
Experiment: qHTS Assay for Inhibitors of JMJD2A-Tudor Domain; further: nearly all actives have a fitted effect of over 50% in size
Conditions: AlphaScreen JMJD2A-Tudor / H3K4me3 peptide binding; series mostly up to 114 µM
Potency means the concentration at half of the fitted maximal effect.

Chain of Lysine-specific demethylase 4A (Homo sapiens) (O75164 whole entry, looked up, the tested form may be a part): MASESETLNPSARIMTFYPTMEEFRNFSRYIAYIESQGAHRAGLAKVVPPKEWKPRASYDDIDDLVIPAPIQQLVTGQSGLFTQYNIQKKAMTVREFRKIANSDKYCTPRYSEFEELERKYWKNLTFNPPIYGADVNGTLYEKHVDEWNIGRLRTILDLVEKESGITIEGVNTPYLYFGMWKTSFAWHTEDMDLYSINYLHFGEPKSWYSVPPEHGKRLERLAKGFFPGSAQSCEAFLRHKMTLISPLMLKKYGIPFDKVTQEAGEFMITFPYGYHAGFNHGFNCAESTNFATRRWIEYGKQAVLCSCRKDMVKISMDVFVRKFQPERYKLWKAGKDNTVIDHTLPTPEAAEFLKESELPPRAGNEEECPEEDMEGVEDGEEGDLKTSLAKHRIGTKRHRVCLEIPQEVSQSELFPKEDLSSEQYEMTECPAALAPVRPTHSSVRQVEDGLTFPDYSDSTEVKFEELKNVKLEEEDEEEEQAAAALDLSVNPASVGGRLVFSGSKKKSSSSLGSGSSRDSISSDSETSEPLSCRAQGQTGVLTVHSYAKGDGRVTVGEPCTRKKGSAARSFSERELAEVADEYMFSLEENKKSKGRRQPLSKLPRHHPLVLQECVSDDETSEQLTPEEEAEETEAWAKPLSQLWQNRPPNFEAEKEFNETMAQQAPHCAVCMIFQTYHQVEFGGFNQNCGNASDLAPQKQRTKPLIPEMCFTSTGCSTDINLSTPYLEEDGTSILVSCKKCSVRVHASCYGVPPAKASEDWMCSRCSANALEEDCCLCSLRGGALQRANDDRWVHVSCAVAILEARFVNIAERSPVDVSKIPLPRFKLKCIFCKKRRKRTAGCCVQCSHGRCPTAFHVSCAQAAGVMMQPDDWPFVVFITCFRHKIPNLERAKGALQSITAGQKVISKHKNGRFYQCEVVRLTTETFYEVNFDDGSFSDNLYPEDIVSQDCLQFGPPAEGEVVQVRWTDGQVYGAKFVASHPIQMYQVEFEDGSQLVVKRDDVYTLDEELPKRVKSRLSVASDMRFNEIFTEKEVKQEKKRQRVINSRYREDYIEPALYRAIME

Potency, inactive:
Cc1ccc(C(=O)NC2CCN(C#N)CC2)cc1
CCOc1ccc(C(=O)CCN2CCOCC2)cc1
Cc1ccccc1NC(=O)CCOc1ccccc1
COc1ccc(-c2cccc(NS(=O)(=O)c3cc(C)c(OC)c(C)c3C)c2)nn1
Cc1cc(C)c(C=NNc2nc3c([nH]2)c(=O)n(C)c(=O)n3C)c(C)c1
CC(Oc1ccccc1[N+](=O)[O-])C(=O)N/N=C/c1ccoc1 (centres undefined)
O=C(Cn1nc(C(F)(F)F)c2c1CCCC2)Nc1ccc(Cl)cc1
Cc1cccc(OCCSc2nc3ccc(NC(=O)COc4ccccc4C)cc3s2)c1
CCOc1ccc(S(=O)(=O)N2CCCCCC2)c2ccccc12
Cc1ccc(C)c2sc(NC(=O)c3ccc(S(=O)(=O)N4CCCC4)cc3)nc12
Cc1nc2nc(SCC(=O)NC3CCC(C)CC3)nn2c(C)c1Cc1ccccc1Cl (centres undefined)
O=C(CN1CCC(O)(c2ccccc2)CC1)Nc1ccc2c(c1)OCCO2
COc1cc(OC)cc(C(=O)Nc2c(C(=O)Nc3ccc(F)cc3)oc3ccccc23)c1
O=C(COC(=O)c1ccc(O)cc1)Nc1nccs1
Cc1cccc(C)c1Nc1c(-c2ccccc2O)nc2ncccn12
CCCCOC(=O)/C(C#N)=C/c1ccc(-c2cccc(C(F)(F)F)c2)o1
Cc1csc2nc(COc3ccc(NC(=O)COc4ccccc4)cc3)cc(=O)n12
C(=N/N1CCN(c2ccccc2)CC1)/c1cccs1
COc1ccccc1-c1nc(C(F)(F)F)c(OC)o1
O=C(NCc1ccccc1)c1ccc2c(c1)nc1n2CCCCC1
COc1ccc(C(=O)NNC(=O)c2cc(C)[nH]n2)cc1
Cc1ccc(-n2c(SCC(=O)Nc3cccc(F)c3)nc3c(oc4ccccc43)c2=O)cc1C
CCc1cccc(C)c1NC(=O)COC(=O)CNC(=O)c1cccs1
COc1ccc(C(F)(F)F)cc1NC(=O)c1sc2nc(-c3cccs3)ccc2c1N
Cc1ccc(Oc2c(C(F)(F)F)oc3c(CN4CCCCC4)c(O)ccc3c2=O)cc1
COc1ccc(N(C(=O)c2cccnc2)S(=O)(=O)c2ccc(OC)c(OC)c2)cc1
COc1ccccc1CNS(=O)(=O)c1cc(Br)cc2c1N(C(C)=O)C(C)C2 (centres undefined)
CCc1nc(NCCO)c(C#N)c2c1CCCC2
COc1ccc(NC(=O)Cn2c(=O)cc(C)c3c(C)nn(-c4cccc(Cl)c4C)c32)cc1OC
Cc1cc2nn(-c3ccc(Cl)cc3)nc2cc1NC(=O)C(C)C
Cn1c(SCc2ccc(F)cc2)nnc1-c1ccncc1
Cc1ccc2nc(COc3cccc(NC(=O)c4ccccc4Cl)c3)cc(=O)n2c1
COc1ccc(CCNc2nc3c(-c4cccc(F)c4)nnn3c3ccccc23)cc1OC
Cc1ccc2nc(/C(C#N)=C/c3ccc(-c4ccc(C(=O)OC(C)C)cc4)o3)[nH]c2c1
CCc1c(C)sc(NC(=O)c2ccc(Br)o2)c1C(=O)OC
CC(=O)Nn1cc2c(=O)n(C)c(=O)n(C)c2c1
Cc1nc2nc(SCC(=O)N(Cc3ccccc3)C(C)C)nn2c(C)c1Cc1ccccc1Cl
Cc1cccc(OCC(=O)N(Cc2ccc(C(C)C)cc2)Cc2ccco2)c1C
Cc1ccc(Nc2nc3ccccc3nc2-n2nc(C)cc2C)c(Cl)c1
Cc1cccc(N(C)C(=O)CS(=O)(=O)c2cccc3nsnc23)c1
CC[C@@H](C)[C@@H](C(=O)N1CCN(C(=O)OC(C)(C)C)CC1)n1cc(CCC(=O)O)nn1

Potency, active:
COc1ccc(Nc2nc(-c3cccnc3)nc3ccccc23)cn1 31.6 µM
CCc1ccc2c(c1)C1(NN=C(c3ccccc3)S1)C(=O)N2 (centres undefined) 56.2 µM
O=C(CCc1[nH]c2ccccc2c1Sc1ccccc1)N(CCO)CCO 79.4 µM
CN(C)c1ccc(C(CNC(=O)c2ccc(F)cc2)c2c[nH]c3ccccc23)cc1 (centres undefined) 25.1 µM
S=c1[nH]ccn1-c1ccc(Cl)cc1 10 µM
CCc1ccc(NC(=O)c2sc3nc4c(cc3c2N)CN(CC)CC4)cc1 56.2 µM
Oc1ccc(N=Cc2sc3ccccc3c2Cl)cc1 50.1 µM
CCn1c(CNS(=O)(=O)c2ccc(Cl)cc2)n[nH]c1=S 10 µM

From PubChem BioAssay AID504339 (National Center for Advancing Translational Sciences (NCATS), 2011)
